For test [1], the target named is Luciferin 4-monooxygenase (Photinus pyralis) (UniProt P08659). The experiment in a line: qHTS assay to identify small molecule inhibitors of firefly luciferase (AID 1224835). Also: nearly all actives have a fitted effect of over 25% in size. The method in brief: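 Quantitative HTS format; KM concentrations of both substrates. Purified P. pyralis FLuc activity quantified from luminescence images.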
On the technique in general: In qHTS, concentration-response curves come from the screen itself.

Test [2] in a line: qHTS assay to identify small molecule agonists of the constitutive androstane receptor (CAR) signaling pathway - cell viability counter screen (AID 1224836). Also: nearly all actives have a fitted effect of over 45% in size. Also: potency is read from the fitted curve at half-maximal effect. The essentials: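 Counter screen multiplexed with the CAR reporter readout: HepG2 cells co-transfected with hCAR and the CYP2B6-2.2kb construct receive a 15-concentration compound series and 0.75 uM PK11195 (final), then CellTiter-Fluor fluorescence is read after 23 h.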

A short description of test [3]: qHTS assay to identify small molecule antagonists of the constitutive androstane receptor (CAR) signaling pathway - cell viability counter screen (AID 1224837). Also: nearly all actives have a fitted effect of over 45% in size. The essentials: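 HepG2 cells stably carrying hCAR and CYP2B6-2.2kb reporter, stimulated with 50 nM CITCO and compounds at 15 concentrations for 23 h at 37 C. Viability measured by CellTiter-Fluor fluorescence.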

A short description of test [4]: qHTS assay to identify small molecule antagonists of the estrogen related receptor signaling pathway with the pleiotropic PPARgamma coactivator (PGC) from Tox21 10K library - cell viability counter screen (AID 1224840; active = well fitted cell-killing curve with a large enough effect in the repeat runs, not every such curve was filed as active; also: nearly all actives have a fitted effect of over 40% in size; also: potency is read from the fitted curve at half-maximal effect). The method in brief: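 PGC/ERR cells (2,000/well) plated 6 h, then compound-treated for 17.5 h at 37 C. Viability measured by CellTiter-Fluor fluorescence after 30 min at 37 C, multiplexed with the pathway assay.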

The target in test [5] is Thyrotropin receptor (Homo sapiens) (UniProt P16473). Description: qHTS assay to identify small molecule agonists of the thyroid stimulating hormone receptor (TSHR) signaling pathway (AID 1224843; calls by dose curve; also: nearly all actives have a fitted effect of over 45% in size; also: potency is read from the fitted curve at half-maximal effect). The method in brief:
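Cell line HEK293 with TSHR; density 800/well. Exposure 30 min RT. Readout HTRF cAMP (cAMP-d2/anti-cAMP-cryptate), 1 h RT before reading.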

The nature of test [6]: qHTS assay to identify small molecule agonists of the hypoxia (HIF-1) signaling pathway - cell viability counter screen (AID 1224844; calls by dose curve; also: nearly all actives have a fitted effect of over 50% in size; also: potency is read from the fitted curve at half-maximal effect). The essentials: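 HRE-bla ME-180 cells, 2,000/well in 0.5% dialyzed FBS medium, treated 17 h at 37C with compounds. Viability read in the same wells as the bla reporter, by CellTiter-Glo luminescence after 30 min at room temperature.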
Test [7] in a line: qHTS assay to identify small molecule agonists of H2AX (AID 1224845; active = well fitted activation curve with a large enough effect in the signal ratio in the repeat runs, not every such curve was filed as active; the % refers to the signal ratio; also: potency is read from the fitted curve at half-maximal effect). The method in brief: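 Wild-type CHO-K1 cells plated overnight, then exposed 3 hr at 37C to compounds at 15 concentrations (0.76% DMSO). Lysed, then HTRF anti-pH2AX(S139)-cryptate/anti-H2AX-d2 detection after 24 hr at room temperature; emissions 665 and 620 nm.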
A short description of test [8]: qHTS assay to identify small molecule agonists of the hypoxia (HIF-1) signaling pathway (AID 1224846; active = well fitted activation curve with a large enough effect in the signal ratio in the repeat runs, not every such curve was filed as active; the % refers to the signal ratio). The method in brief: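 HRE-bla ME-180 beta-lactamase reporter cells in medium with 0.5% dialyzed FBS, pre-incubated 5 h then exposed to compounds 17 h at 37C, 5% CO2; reporter induction read with CCF4-AM FRET substrate.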
Test [9] in a line: qHTS assay to identify small molecule agonists of H2AX - cell viability counter screen (AID 1224847; calls by dose curve; also: nearly all actives have a fitted effect of over 30% in size; also: potency is read from the fitted curve at half-maximal effect). The method in brief:
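We seed wild-type CHO-K1 cells overnight, treat them for 3 hr at 37C with compounds in 15-concentration series, and quantify remaining viability by CellTiter-Glo luminescence.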

Test [10] in a line: qHTS RealTime-Glo MT Cell Viability Assay in HepG2 cells - 24 hour (AID 1224867). Also: nearly all actives have a fitted effect of over 50% in size. Also: potency is read from the fitted curve at half-maximal effect. The method in brief:
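qHTS, HepG2, 600 cells/well, RealTime-Glo (NanoLuc + prosubstrate) added with cells; 5 h preincubation; DMSO compound addition; 37 C; luminescence at 0/8/16/24/32/40 h.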

A short description of test [11]: qHTS RealTime-Glo MT Cell Viability Assay in HEK293 cells - 32 hour (AID 1224868). Also: nearly all actives have a fitted effect of over 50% in size. Also: potency is read from the fitted curve at half-maximal effect. The essentials:
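Assay medium contained NanoLuc luciferase plus cell-permeant prosubstrate, added with HEK293 cells at 600 cells/well. After 5 h at 37 C/5% CO2 compounds were added; plates stayed at 37 C for 40 h with serial luminescence reads.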

The nature of test [12]: A CellTox Green Cytotoxicity Assay to monitor cytotoxicity in HEK293 cells - 0 hour (AID 1224869). Also: nearly all actives have a fitted effect of over 50% in size. The essentials: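 HEK293 cells, 600/well, were preincubated 5 hours and then exposed to compounds at 37 C for up to 40 hours. A cell-impermeant cyanine dye staining dead-cell DNA was read by fluorescence at 0, 8, 16, 24, 32 and 40 h time points.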
Test [13] can be described thus: qHTS assay to identify small molecule antagonists of the estrogen related receptor signaling pathway with the pleiotropic PPARgamma coactivator (PGC) from Tox21 10K library (AID 1224841; call rule not given here; also: potency is read from the fitted curve at half-maximal effect). The essentials:
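PGC/ERR cell line, 2,000 cells/well, pre-incubated 6 hours at 37 C, then exposed to compounds for 18 hours at 37 C; luciferase read with One-Glo luminescence after 30 min at room temperature.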

Test [14] can be described thus: qHTS assay to identify small molecule agonists of the estrogen related receptor signaling pathway with the pleiotropic PPARgamma coactivator (PGC) from Tox21 10K library (AID 1224842). Also: nearly all actives have a fitted effect of over 15% in size. The essentials: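 PGC/ERR reporter cells (NTP line) were seeded 2,000 per well, rested 6 h at 37 C/5% CO2, then pin-dosed with compounds in DMSO for 18 h at 37 C; luciferase read by One-Glo luminescence after 30 min at room temperature.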

A short description of test [15]: qHTS assay to identify small molecule antagonists of the estrogen related receptor (ERR) signaling pathway from Tox21 library (AID 1224848). Also: nearly all actives have a fitted effect of over 50% in size. Also: potency is read from the fitted curve at half-maximal effect. The essentials:
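Screening used an ERR reporter line supplied by NTP, exposed for 18 h at 37 C to library compounds delivered in DMSO. Signal was luciferase luminescence developed with ONE-Glo at room temperature for 30 min.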

The nature of test [16]: qHTS assay to identify small molecule agonists of the estrogen related receptor (ERR) signaling pathway from Tox21 library (AID 1224849; calls by dose curve; also: nearly all actives have a fitted effect of over 15% in size). As to conditions: ERR reporter cell line, ONE-Glo luciferase, 18 h; at 92.4 µM (top of the series) unless noted. The essentials: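 ERR reporter cells (NTP line) pre-incubated 6 hours at 37 C, then exposed to compounds for 18 hours at 37 C. ONE-Glo luciferase luminescence was read after 30 minutes at room temperature.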

Test [17] has as its target Nuclear receptor subfamily 1 group I member 3 (Homo sapiens) (UniProt Q14994). Description: qHTS assay to identify small molecule antagonists of the constitutive androstane receptor (CAR) signaling pathway (AID 1224838). Also: nearly all actives have a fitted effect of over 40% in size. Also: potency is read from the fitted curve at half-maximal effect. The essentials: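 HepG2 cells stably carrying hCAR and a CYP2B6-2.2kb luciferase reporter, seeded 4 hrs before compound (15 concentrations). Stimulated with 50 nM CITCO for 24 hr at 37 C. ONE-Glo luminescence read after 30 min at room temperature.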

Test [18] has the same target. Description: qHTS assay to identify small molecule agonists of the constitutive androstane receptor (CAR) signaling pathway (AID 1224839). Also: nearly all actives have a fitted effect of over 15% in size. The method in brief: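 A 15-concentration quantitative screen uses HepG2 cells co-transfected stably with human CAR and CYP2B6-2.2kb reporter. Treatment lasts 24 h with 0.75 uM PK11195 final present; ONE-Glo luminescence is the signal.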

Unmarked numbers belong to inactive results. Records with an inconclusive call do not appear. Calls of active or inactive are those of the source. Unless noted, calls follow the shape of the dose curve; as a rule, active = well fitted curve in the direction sought with a large enough effect in the repeat runs; inconclusive = weak or mixed curves; inactive = no such curve, though single readings can be large; an effect the other way counts as inactive or inconclusive.
% is scaled to controls: 0 for no effect and ±100 for the full control effect.

Chain of Thyrotropin receptor (Homo sapiens) (P16473 whole entry, looked up): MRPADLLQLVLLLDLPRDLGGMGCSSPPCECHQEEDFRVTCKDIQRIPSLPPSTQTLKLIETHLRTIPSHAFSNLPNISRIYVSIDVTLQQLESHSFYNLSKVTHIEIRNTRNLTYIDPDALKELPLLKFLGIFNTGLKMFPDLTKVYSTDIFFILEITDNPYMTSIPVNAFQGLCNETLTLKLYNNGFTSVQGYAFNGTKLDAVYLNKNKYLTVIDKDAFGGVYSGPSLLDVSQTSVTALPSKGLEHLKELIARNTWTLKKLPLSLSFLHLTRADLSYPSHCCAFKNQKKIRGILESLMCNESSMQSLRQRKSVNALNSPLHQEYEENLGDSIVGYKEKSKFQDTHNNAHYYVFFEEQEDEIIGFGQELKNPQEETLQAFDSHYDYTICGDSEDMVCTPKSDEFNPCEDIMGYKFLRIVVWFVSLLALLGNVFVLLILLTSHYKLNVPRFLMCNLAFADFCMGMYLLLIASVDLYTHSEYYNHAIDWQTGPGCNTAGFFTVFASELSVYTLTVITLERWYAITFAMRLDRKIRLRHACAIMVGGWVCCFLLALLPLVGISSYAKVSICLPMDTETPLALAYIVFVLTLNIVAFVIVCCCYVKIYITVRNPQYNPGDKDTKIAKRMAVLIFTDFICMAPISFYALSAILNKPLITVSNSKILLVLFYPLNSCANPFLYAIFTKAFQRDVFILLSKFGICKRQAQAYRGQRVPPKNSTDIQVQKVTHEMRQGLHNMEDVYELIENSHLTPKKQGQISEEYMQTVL
Chain of Luciferin 4-monooxygenase (Photinus pyralis) (P08659 whole entry, looked up): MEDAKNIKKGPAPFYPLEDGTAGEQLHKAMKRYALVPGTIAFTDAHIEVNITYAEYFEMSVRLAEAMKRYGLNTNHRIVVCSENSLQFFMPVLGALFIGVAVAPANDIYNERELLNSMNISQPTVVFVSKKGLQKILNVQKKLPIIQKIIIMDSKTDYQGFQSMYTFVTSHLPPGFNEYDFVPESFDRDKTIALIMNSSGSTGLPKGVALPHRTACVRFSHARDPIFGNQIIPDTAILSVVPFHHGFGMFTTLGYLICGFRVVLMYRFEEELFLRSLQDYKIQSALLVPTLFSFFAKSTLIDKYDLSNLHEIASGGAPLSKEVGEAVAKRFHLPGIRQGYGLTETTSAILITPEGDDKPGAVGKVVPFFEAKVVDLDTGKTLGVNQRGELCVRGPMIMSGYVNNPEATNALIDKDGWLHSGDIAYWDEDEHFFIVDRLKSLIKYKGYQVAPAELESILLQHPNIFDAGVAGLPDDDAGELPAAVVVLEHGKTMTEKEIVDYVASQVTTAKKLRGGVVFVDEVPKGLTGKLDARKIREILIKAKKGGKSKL
Chain of Nuclear receptor subfamily 1 group I member 3 (Homo sapiens) (Q14994 whole entry, looked up): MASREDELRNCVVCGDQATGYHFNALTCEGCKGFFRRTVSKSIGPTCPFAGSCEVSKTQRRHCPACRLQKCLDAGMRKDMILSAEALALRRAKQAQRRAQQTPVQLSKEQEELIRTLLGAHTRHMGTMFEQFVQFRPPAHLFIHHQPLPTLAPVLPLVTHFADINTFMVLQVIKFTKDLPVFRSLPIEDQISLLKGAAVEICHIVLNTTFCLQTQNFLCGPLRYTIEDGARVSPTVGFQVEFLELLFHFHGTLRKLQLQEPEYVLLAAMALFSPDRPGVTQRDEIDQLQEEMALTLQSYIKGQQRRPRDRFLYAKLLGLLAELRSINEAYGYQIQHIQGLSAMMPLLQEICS

For the molecule `O=NN1CCCCCC1`, the Potency result in test [1], in test [2], in [3], in test [4], in test [5] and in test [6] was “inactive” each time. Further, the Potency result in test [7], in test [9], in test [10], in test [11] and in test [12] was “inactive” in each case. Besides, the molecule was called inactive in [8].

Turning to `Cc1ccccc1C(=O)Nc1cccc(OC(C)C)c1`, the Potency entry in test [2], in test [3], in [4], in test [5], in [7] and in test [10] was “inactive” throughout. Also, the call in [8] was inactive.

Take `CN1[C@@H]2CC[C@H]1CC(OC(=O)c1cc(Cl)cc(Cl)c1)C2` (stereo not given in full): the Potency entry in test [1], in test [2], in test [3], in [4], in test [7] and in test [9] was “inactive” each time. For the same molecule, the Potency result in test [12] was “inactive”. Besides, the outcome in test [8] was inactive.

Take `Clc1cccc(SC2CCNCC2)n1`: the Potency entry in test [1], in test [2], in [3], in test [4], in [13] and in test [14] was “inactive” each time. Moreover, the Potency result in test [5], in test [7], in [9], in test [15], in test [10] and in test [11] was “inactive” throughout. For the same molecule, the Potency entry in [12] is “inactive”. Also, the outcome in [8] was inactive. The activity change, positive = activation in test [16] was 0.887% [at 42.5 µM].

As to `CCCCCC[N+](=O)[O-]`, the Potency entry in [2], in [3], in test [17], in test [18], in [4] and in test [5] was “inactive” each time. Besides, the Potency result in test [6], in test [7], in test [9], in test [10], in test [11] and in test [12] was “inactive” in each case. Also, the outcome in test [8] was inactive.

As to `Oc1ccc(Cl)c(Cl)c1Cl`, the Potency entry in [2], in test [3], in test [17], in test [18], in [5] and in [7] was “inactive” each time. In test [10], the Potency result was “inactive”. For the same molecule, the molecule was classed as inactive in [8].

In the case of `COc1cc(Cl)c(OC)cc1Cl`, the Potency result in test [1], in [2], in [3], in test [4], in test [13] and in [14] was “inactive” in each case. The Potency result in [6], in test [7], in test [9], in [15], in test [10] and in test [11] was “inactive” throughout. For the same molecule, the Potency entry in test [12] is “inactive”. Further, in [8], the call was inactive. Besides, the activity change, positive = activation in test [16] was 0.702%.

Regarding `CCC(C)(NC(=O)c1cc(Cl)c(C)c(Cl)c1)C(=O)CCl` (stereo not given), the Potency result in test [1], in [18], in test [14], in test [7] and in test [12] was “inactive” in each case. Besides, the Potency in test [2] was 61.5 µM (active); in test [17], 48.9 µM (active); in test [4] it was 24.5 µM (active); in [13], 3.88 µM (active); in test [5], 43.5 µM (active); in test [6] it was 34.9 µM (active). Moreover, the Potency in [9] was 114 µM (active); in test [15] it was 9.75 µM (active); in [10], 49.3 µM (active); in test [11] it was 19.6 µM (active). The activity change, positive = activation in test [16] was -68.6%.

For `N#CCC#N`, the Potency entry in test [1], in test [18], in [5], in [6], in test [9] and in test [10] was “inactive” in each case. For the same molecule, the Potency result in test [11] and in [12] was “inactive” in each case. The Potency in test [2] is 48.6 µM (active); in [7], 89.8 µM (active). In addition, the molecule was classed as inactive in test [8].
